Test results: PubChem BioAssay (NCATS)
Records with an inconclusive call do not appear. Where a call stands in place of a potency, no number is given. Activity calls are given as the source filed them. Calls follow the shape of the dose curve; as a rule, active = well fitted curve in the direction sought with a large enough effect; inconclusive = small, poorly fitted or top-dose-only effect, or another doubt; inactive = no such curve, though single readings can be large; an effect the other way counts as inactive or inconclusive.

Columns and labels:
[1] = P-glycoprotein substrates identified in KB-3-1 adenocarcinoma cell line, qHTS therapeutic library screen (AID 1346986); also: nearly all actives have a fitted effect of over 60% in size
Method in brief: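 Counter-screen: cherry-picked hits retested in the KB pair and in HEK-293 pcDNA/MDR-19 cells ± tariquidar. Primary screen used 72 h CellTiter-Glo viability in KB-3-1 and KB-8-5-11.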

[2] = P-glycoprotein substrates identified in KB-8-5-11 adenocarcinoma cell line, qHTS therapeutic library screen (AID 1346987); also: nearly all actives have a fitted effect of over 65% in size
Method in brief: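 KB-8-5-11: colchicine-selected sub-line of KB-3-1 over-expressing P-gp; assay medium lacked colchicine. 72 h drug exposure at 37 degree C, CellTiter-Glo.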

SMILES	Potency [1]	Potency [2]
O=C(N[C@H](Cc1ccccc1)C(=O)O)c1sc2cc(F)ccc2c1Cl	inactive	inactive
CC1CC(=O)[C@]2(O)C(C(=O)OCCc3ccc(O)cc3)=CO[C@@H](O[C@@H]3O[C@H](CO)[C@@H](O)[C@H](O)[C@H]3O)[C@H]12 (stereo partly specified)	inactive	inactive
CC(C)C1NC(=O)C2CCCN2C1=O (stereo unspecified)	inactive	inactive
C=C[C@@](C)(CCC=C(C)C)O[C@@H]1O[C@H](CO[C@@H]2OC[C@H](O)[C@H](O)[C@H]2O)[C@@H](O)[C@H](O)[C@H]1O	inactive	inactive
FC(F)(F)Oc1ccc(-c2ccc3nnc(C(F)(F)F)n3c2)cc1	inactive	inactive
CC12CC(O)C(O)C=C1c1cc(O)cc(O)c1C(=O)O2 (stereo unspecified)	inactive	inactive
COc1ccc(-n2[nH]c3c(cnc4ccccc43)c2=O)cc1	inactive	inactive
CC(C)=C1CC2C(CCC2(C)O)C(C)(O)CC1=O (stereo unspecified)	inactive	inactive
COC1OC(=O)C2=C1C1(C)CCCC(C)(C)C1CC2O (stereo unspecified)	inactive	inactive
NC[C@H]1CCC[C@@H](CNC(=O)[C@@H](Cc2c[nH]c3ccccc23)NC(=O)N2CCC3(C=Cc4ccccc43)CC2)C1	inactive	inactive
COc1cc(/C=C/C(=O)O[C@@H]2C[C@](O)(C(=O)O)C[C@@H](O)[C@H]2O)ccc1O	inactive	inactive
N#CC1C(=O)N=C(c2cc(Cl)ccc2O)C=C1c1cc(OCc2ccccc2)cc(OCc2ccccc2)c1 (stereo unspecified)	inactive	inactive
CC(C)C1CCC(CO)=CC1/C=C(\CO)C(=O)OCC1(O)CCC(C(C)C)C2C=C(C(=O)O)COC(=O)C21 (stereo unspecified)	inactive	inactive
CC1=CC(=O)[C@]2(O[C@@H]3O[C@@H](C)[C@H](O)[C@@H](O)[C@H]3O)C=CO[C@@H](O[C@@H]3O[C@H](CO)[C@@H](O)[C@H](O)[C@H]3O)[C@H]12	inactive	inactive
CC1=CC(=O)C2C(C)(C)CCC[C@]2(C)[C@H]1CC[C@H](C)CC(=O)O (stereo partly specified)	inactive	inactive
O=C(O)CC(CCc1ccccc1)OC1OC(CO)C(O)C(O)C1O (stereo unspecified)	inactive	inactive
O=C(C[C@@H]1C(C(=O)O)=CO[C@@H](O[C@@H]2O[C@H](CO)[C@@H](O)[C@H](O)[C@H]2O)/C1=C\CO)OCCc1ccc(O)cc1	inactive	inactive
COc1cc(C2Oc3c(OC)cc(CCCO)cc3C2CO)ccc1O (stereo unspecified)	inactive	inactive
C[C@H](O)C(O)(C(=O)OCc1ccccc1NC(=O)CCC(N)C(=O)O)[C@H](C)O (stereo partly specified)	inactive	inactive
CCCCNc1nc(N)c2[nH]c(=O)n(Cc3ccc(OCCN(C)C)nc3)c2n1	inactive	inactive
C=C(CO)C(=O)O[C@H]1C[C@@]23O[C@@H]2CC/C(=C/[C@H]2OC(=O)C(=C)[C@H]12)CO[C@H]3O	inactive	inactive
COC(=O)C1=COC(OC2OC(CO)C(O)C(O)C2O)C2C(C)C(OC(C)=O)C(OC(=O)c3ccccc3)C12 (stereo unspecified)	inactive	inactive
CC(=O)N[C@H](Cc1c[nH]c2ccccc12)C(=O)OCc1cc(C(F)(F)F)cc(C(F)(F)F)c1	inactive	inactive
